Measurements reported in PubChem BioAssay (NCI).
This is part of a sample that, as a whole, favours compounds with a hit. Of some 79,000 tested, about 15% had one in any assay. Active and inactive are the calls of the source. Rule as the data show it: active = growth inhibition above about 70%; inactive = the rest.

Assay: NCI Yeast Anticancer Drug Screen. Data for the mlh1 strain (AID 171);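 also: 0% = growth of vehicle-treated control cultures of the same strain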
Settings: S. cerevisiae mlh1 strain growth inhibition; at 11.0 µM; active compounds read high
Outline: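 Measured: yeast growth. Reference: vehicle-treated controls. Organism: strain with a defined alteration affecting DNA damage repair or cell cycle control, treated with compound.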

Row | Structure (SMILES) | growth inhibition
1 | COc1ccc2nc3cccc([N+](=O)[O-])c3c(NCCNCCN(C)C)c2c1 | -1% (inactive)
2 | Cc1cccc(/C=N/NC(=S)NC2CCCCC2)n1 | -3% (inactive)
3 | COC(=O)C(=O)c1c(-c2ccc(Cl)c(Cl)c2)[nH]c2[nH]n(-c3ccccc3)c(=O)c2c1=O | 36% (inactive)
4 | c1ccc([P+](CCN2Cc3ccccc3C2)(c2ccccc2)c2ccccc2)cc1 | 32% (inactive)
5 | Cc1cc(C)c2[s+]snc2c1 | 0% (inactive)
6 | CC(C)(Br)C(=O)/C=C/c1ccccc1 | 10% (inactive)
7 | Cc1ccc(S(=O)(=O)NC(=O)C2C(=O)CC3(CCCCC3)CC2=O)cc1 | 13% (inactive)
8 | NC(=S)N1N=C2c3ccccc3CC[C@H]2[C@@H]1c1ccc(Cl)cc1 | 28% (inactive)
9 | O=[N+]([O-])/C=C/c1cc2ccc3ccccc3c2[nH]1 | 83% (active)
10 | O=C1C(=C2CCCC2)CCC1CN1CCCCC1 (configuration not stated) | 13% (inactive)
11 | OC(CC(O)(C(F)(F)F)C(F)(F)F)c1ccc(C(O)CC(O)(C(F)(F)F)C(F)(F)F)cc1 (configuration not stated) | 90% (active)
12 | COc1cc2c(cc1OC)[C@@H](Nc1ccc(C#N)cc1)C1COC(=O)[C@@H]1C2c1cc(OC)c(O)c(OC)c1 (some centres not stated) | 16% (inactive)
13 | O=c1cccccc1[O-].O=c1cccccc1[O-].O=c1cccccc1[O-].[Eu+3] | 13% (inactive)
14 | O=C1c2ccccc2C(=O)c2sc(Nc3ccccc3Cl)nc21 | 94% (active)
15 | NC(CCCCCCCCCCCCC(N)C(=O)c1ccccc1)C(=O)c1ccccc1 (configuration not stated) | 59% (inactive)
16 | CC1=C(C)C(=O)C2=C(OCCO2)C1=O | 3% (inactive)
17 | c1ccc(-c2cc(C3CO3)c3ccccc3n2)cc1 (configuration not stated) | 6% (inactive)
18 | S=C1C(=Nc2ccccc2)N(c2ccccc2)/C(=N\c2ccccn2)N1c1ccccc1 | 37% (inactive)

Row | Structure (SMILES) | growth inhibition
19 | CCC(OC(C)=O)C1CC(C(C)C)CCC1C (configuration not stated) | 4% (inactive)
20 | CC(C)=CCc1c2c(c(O)c3c(=O)c(-c4ccc(O)c(O)c4)coc13)C=CC(C)(C)O2 | 90% (active)
21 | O=C(NC(N1CCN(c2cc3c(cc2F)c(=O)c(C(=O)O)cn3C2CC2)CC1)(C(F)(F)F)C(F)(F)F)c1ccccc1 | 0% (inactive)
22 | Fc1cc(F)c(F)c(S)c1F | 0% (inactive)
23 | COc1ccc2cc3c4cc5c(cc4cc[n+]3cc2c1OC)OCO5 | 53% (inactive)
24 | CCCCCCCCNCCCCCCCC | 96% (active)
25 | Nc1cc(Cl)ccc1Nc1ccccc1 | -31% (inactive)
26 | O=C(/C(=C/c1ccc(O)cc1)c1ccccc1)c1ccccc1 | 68% (inactive)
27 | O=Cc1ccccc1C=O | 1% (inactive)
28 | C1=CCN([B-](c2ccccc2)[C+]2CCCCC2)C=C1 | -1% (inactive)
29 | CC/C(=C(\c1ccccc1)c1ccc(OCC[N+](C)(C)C)cc1)c1ccccc1 | 99% (active)
30 | O=S(=O)(c1cccc(C(F)(F)F)c1)N1c2ccccc2-n2cccc2C1c1cccnc1 (configuration not stated) | 70% (active)
31 | Nc1ccc2c(c1)C(=O)c1c(F)cccc1-2 | 0% (inactive)
32 | CN(C)/C(=N/C(=S)Nc1ccccc1)SCc1ccccc1 | 3% (inactive)
33 | CCN(CC)C(=S)N/N=C(\C)c1ccccc1O | 66% (inactive)
34 | CC(C)OC(=O)NNc1cc(Cl)ccc1Cl | 41% (inactive)
35 | CC(C)CCC[C@@H](C)[C@H]1CC[C@H]2[C@@H]3CC[C@H]4C[C@H](N)CC[C@]4(C)[C@H]3CC[C@]12C | -4% (inactive)
36 | O=C1c2ccccc2-c2ccc(N=Cc3ccccc3)cc21 | -5% (inactive)

Same assay, conditions: S. cerevisiae mlh1 strain growth inhibition; at 33.0 µM; active compounds read high

Row | Structure (SMILES) | growth inhibition
37 | COc1ccc2nc3cccc([N+](=O)[O-])c3c(NCCNCCN(C)C)c2c1 | -3% (inactive)
38 | Cc1cccc(/C=N/NC(=S)NC2CCCCC2)n1 | 12% (inactive)
39 | COC(=O)C(=O)c1c(-c2ccc(Cl)c(Cl)c2)[nH]c2[nH]n(-c3ccccc3)c(=O)c2c1=O | 57% (inactive)
40 | c1ccc([P+](CCN2Cc3ccccc3C2)(c2ccccc2)c2ccccc2)cc1 | 60% (inactive)
41 | Cc1cc(C)c2[s+]snc2c1 | 4% (inactive)
42 | CC(C)(Br)C(=O)/C=C/c1ccccc1 | 15% (inactive)
43 | Cc1ccc(S(=O)(=O)NC(=O)C2C(=O)CC3(CCCCC3)CC2=O)cc1 | 82% (active)
44 | NC(=S)N1N=C2c3ccccc3CC[C@H]2[C@@H]1c1ccc(Cl)cc1 | 51% (inactive)
45 | O=[N+]([O-])/C=C/c1cc2ccc3ccccc3c2[nH]1 | 93% (active)
46 | O=C1C(=C2CCCC2)CCC1CN1CCCCC1 (configuration not stated) | 84% (active)
47 | OC(CC(O)(C(F)(F)F)C(F)(F)F)c1ccc(C(O)CC(O)(C(F)(F)F)C(F)(F)F)cc1 (configuration not stated) | 99% (active)
48 | COc1cc2c(cc1OC)[C@@H](Nc1ccc(C#N)cc1)C1COC(=O)[C@@H]1C2c1cc(OC)c(O)c(OC)c1 (some centres not stated) | 33% (inactive)
49 | O=c1cccccc1[O-].O=c1cccccc1[O-].O=c1cccccc1[O-].[Eu+3] | 95% (active)
50 | O=C1c2ccccc2C(=O)c2sc(Nc3ccccc3Cl)nc21 | 99% (active)
51 | NC(CCCCCCCCCCCCC(N)C(=O)c1ccccc1)C(=O)c1ccccc1 (configuration not stated) | 94% (active)
52 | CC1=C(C)C(=O)C2=C(OCCO2)C1=O | 14% (inactive)
53 | c1ccc(-c2cc(C3CO3)c3ccccc3n2)cc1 (configuration not stated) | 73% (active)
54 | S=C1C(=Nc2ccccc2)N(c2ccccc2)/C(=N\c2ccccn2)N1c1ccccc1 | 99% (active)

Row | Structure (SMILES) | growth inhibition
55 | CCC(OC(C)=O)C1CC(C(C)C)CCC1C (configuration not stated) | 8% (inactive)
56 | CC(C)=CCc1c2c(c(O)c3c(=O)c(-c4ccc(O)c(O)c4)coc13)C=CC(C)(C)O2 | 93% (active)
57 | O=C(NC(N1CCN(c2cc3c(cc2F)c(=O)c(C(=O)O)cn3C2CC2)CC1)(C(F)(F)F)C(F)(F)F)c1ccccc1 | 11% (inactive)
58 | Fc1cc(F)c(F)c(S)c1F | 72% (active)
59 | COc1ccc2cc3c4cc5c(cc4cc[n+]3cc2c1OC)OCO5 | 87% (active)
60 | CCCCCCCCNCCCCCCCC | 99% (active)
61 | Nc1cc(Cl)ccc1Nc1ccccc1 | -25% (inactive)
62 | O=C(/C(=C/c1ccc(O)cc1)c1ccccc1)c1ccccc1 | 98% (active)
63 | O=Cc1ccccc1C=O | 36% (inactive)
64 | C1=CCN([B-](c2ccccc2)[C+]2CCCCC2)C=C1 | 75% (active)
65 | CC/C(=C(\c1ccccc1)c1ccc(OCC[N+](C)(C)C)cc1)c1ccccc1 | 99% (active)
66 | O=S(=O)(c1cccc(C(F)(F)F)c1)N1c2ccccc2-n2cccc2C1c1cccnc1 (configuration not stated) | 93% (active)
67 | Nc1ccc2c(c1)C(=O)c1c(F)cccc1-2 | 16% (inactive)
68 | CN(C)/C(=N/C(=S)Nc1ccccc1)SCc1ccccc1 | 11% (inactive)
69 | CCN(CC)C(=S)N/N=C(\C)c1ccccc1O | 98% (active)
70 | CC(C)OC(=O)NNc1cc(Cl)ccc1Cl | 50% (inactive)
71 | CC(C)CCC[C@@H](C)[C@H]1CC[C@H]2[C@@H]3CC[C@H]4C[C@H](N)CC[C@]4(C)[C@H]3CC[C@]12C | -7% (inactive)
72 | O=C1c2ccccc2-c2ccc(N=Cc3ccccc3)cc21 | 23% (inactive)
